Shown are actives, neighbours in structure and some others; about 2.9% of the full set was active somewhere.
DAGLB inhibitor: blocks human DAGLB lipase activity. AID 504411. 0.059% of 340,000 active. inhibition, % at 5.17 µM. Q8NCG7. HEK293T DAGLB membrane lysate, EnzChek fluorogenic substrate; in the data active = inhibition above about 34%
Myeloid diff MLP: myeloid differentiation induction. ER-HoxA9 myeloid progenitors, lysozyme-GFP differentiation, flow cytometry. calls only at 10 µM. 1% of 360,000 active;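 active = normalized GFP-positive differentiation at or above the plate's own cutoff, the solvent-only control mean plus 3 SD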;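 also: cells exposed to compound for four days before flow analysis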
ABHD5-PLIN5 inh: blocks binding of human ABHD5 to perilipin-5. Split G. princeps luciferase complementation, luminescence, 4 h. inhibition, % at 4 µM. 0.78% of 360,000 active;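 active = inhibition above the mean inhibition across every tested compound plus 3 SD, cut at about 22% in these data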
Cardio protect: modulators protecting cardiomyocytes from myocardial damage; protection from H2O2 cell death, % at 20 µM; H9c2 cardiomyocytes, H2O2 injury protection, ATPLite, 2 h; 0.63% of 360,000 active; AID 588492;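 active = compounds giving at least 50% protection of heart cells from peroxide-induced death in the single-dose screen, raw or plate-pattern-corrected value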
HGIII-sPLA2 inh: Inhibits HGIII-sPLA2 liposome hydrolysis, primary screen; inhibition, % at 12.2 µM; QFRET BODIPY PC-A2 liposome hydrolysis, fluorescence; Q9NZ20; 0.56% of 370,000 active;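 active = inhibition above mean plus 3 SD of compounds lying within the high and low control bounds, cut at about 19% in these data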
Target sequence (Q9NZ20 whole entry, looked up): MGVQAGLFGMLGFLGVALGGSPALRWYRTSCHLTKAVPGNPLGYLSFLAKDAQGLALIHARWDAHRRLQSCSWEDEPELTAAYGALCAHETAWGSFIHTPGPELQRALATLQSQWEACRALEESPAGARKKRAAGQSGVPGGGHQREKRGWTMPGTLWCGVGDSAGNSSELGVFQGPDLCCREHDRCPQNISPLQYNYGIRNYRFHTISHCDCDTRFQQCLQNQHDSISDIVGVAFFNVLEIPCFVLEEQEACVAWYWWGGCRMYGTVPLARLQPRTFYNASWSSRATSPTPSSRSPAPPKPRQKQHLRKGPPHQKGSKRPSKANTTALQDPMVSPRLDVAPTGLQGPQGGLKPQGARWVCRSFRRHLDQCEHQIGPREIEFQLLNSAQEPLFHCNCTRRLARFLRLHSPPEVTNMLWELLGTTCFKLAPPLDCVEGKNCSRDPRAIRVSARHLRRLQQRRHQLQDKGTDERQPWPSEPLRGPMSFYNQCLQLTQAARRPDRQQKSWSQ
Rtt109 HAT inh: blocks Candida albicans Rtt109/Vps75 acetyltransferase activity. AID 540336. purified Rtt109/Vps75, ThioGlo CoA-SH fluorescence, 4 h. 0.16% of 330,000 active. Q5AAJ8. inhibition, % at 34.9 µM;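 active = inhibition of at least 50% in every replicate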
hGIII sPLA2 conf: human GIII-sPLA2 inhibition, confirmation | shares compounds with HGIII-sPLA2 inh | recombinant hGIII-sPLA2, BODIPY PC-A2 QFRET fluorescence | inhibition, % at 12.2 µM | 34% of 2,000 active;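 active = mean inhibition across triplicates above the hit cutoff set in the earlier primary screen, cut at about 19% in these data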
BODIPY interf: counter-screen for HGIII-sPLA2 inhibitors: 535nm fluorescence interference. AID 743282. 8.5% of 2,000 active. shares compounds with HGIII-sPLA2 inh. BODIPY FL product fluorescence interference, QFRET. inhibition, % at 12.2 µM;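 active = average inhibition above the solvent-only control mean plus 3 SD, cut at about 6% in these data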
A number is an active result; - = inactive; . = not tested or not shown.

SMILES | DAGLB inhibitor | Myeloid diff MLP | ABHD5-PLIN5 inh | Cardio protect | HGIII-sPLA2 inh | Rtt109 HAT inh | hGIII sPLA2 conf | BODIPY interf
CCOc1ccc(N2C(=O)/C(=C\c3cccs3)C(=O)NC2=S)cc1 | . | . | . | . | - | . | . | .
CCOC(=O)[C@]12Cc3cc(OC)ccc3[C@H]1N(Cc1ccccc1)C(=O)c1cc(OC)ccc12 | . | - | - | . | - | . | . | .
Nc1ccc(-c2ccc(N)cc2)cc1 | - | - | - | - | 19 | - | - | -
COc1ccccc1N1CCN(Cc2ccc(Cl)cc2Cl)CC1 | - | - | - | - | 21 | - | - | -
Clc1cccc(N2CCNCC2)c1Cl | - | - | - | - | 25 | - | - | -
CCC(Oc1cc(Cl)ccc1Cl)C(=O)N1CCC2(CC1)OCCO2 (stereo not given) | - | - | - | - | - | - | . | .
CC1CC2(C)C(CCC3C2CCC2(C)C(OP(=O)(N4CC4)N4CC4)CCC32)CC1=O (stereo not given) | - | - | - | - | 25 | - | - | -
COc1ccc(C(=O)N2Cc3cnnn3-c3ccccc3C2C#N)cc1 (stereo not given) | - | - | - | - | - | - | . | .
COC(=O)C1=C(c2cc3ccccc3s2)C[C@@H]2CC[C@H]1N2C(=O)NC1CC1 | - | - | - | - | - | - | . | .
Cc1c(N=Nc2c(O)n(C)c(=O)n(C)c2=O)c(=O)n(-c2ccccc2)n1C | - | - | - | - | 19 | - | - | -
CCCCNS(=O)(=O)c1ccc(OCC(=O)N2CCN(Cc3ccc4c(c3)OCO4)CC2)cc1 | - | - | - | - | - | - | . | .
O=C1CN=C(c2ccccc2F)c2cc(Cl)ccc2N1 | - | - | - | - | 19 | - | - | -
N#Cc1ccccc1Cn1cc(C(=O)C2CC2)c2ccccc21 | - | - | - | - | - | - | . | .
O=C1CC(c2ccccc2)CN1 (stereo not given) | - | - | - | - | 24 | - | - | -
O=C(C=Cc1ccccc1)Nc1ccccc1 | - | - | - | . | - | - | . | .
